# Results published in PubChem BioAssay (NCATS).
# Results filed as inconclusive are left out. The source made the active and inactive calls. Calls follow the shape of the dose curve; as a rule, active = well fitted inhibition curve with a large enough effect; inconclusive = small, poorly fitted or top-dose-only effect; inactive = no such curve, though single readings can be large or run the other way.
# System: Zika virus NS2B-NS3 protease (unlinked complex)
# Experiment: Primary screen GU Rhodamine qHTS for Zika virus inhibitors: Unlinked NS2B-NS3 protease assay (AID 1347159); also: nearly all actives have a fitted effect of over 60% in size
# Details: Recombinant ZIKV NS2B-NS3 protease, Rhodamine110 substrate fluorescence; series mostly up to 107 µM; activity change, negative = inhibition: at the top concentration
# Method in brief: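 Noncovalent NS2B hydrophilic domain–NS3 protease domain complex (25 nM) preincubated 15 min at room temperature with compounds (up to 114 microM) in 10 mM Tris-HCl pH 8.0, 0.01% Tween 20; 1.5 microM Rhodamine110 substrate added, fluorescence change over 15 min fitted to Hill equation.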
# % is scaled to controls: 0 for no effect and ±100 for the full control effect; potency is read from the fitted curve at half-maximal effect.
Compound,Potency,"activity change, negative = inhibition"
CCC/C=C/c1cc2c(C=O)c(O)c(CC=C(C)C)cc2o1,7.94 µM (active),–
C=C(C(=O)O)[C@@H]1CC=C(CCC(C)=O)[C@@H](C)CC1,56.2 µM (active),–
CC(C)[C@@H](c1ccc(C(F)(F)F)cc1CN(Cc1cc(C(F)(F)F)cc(C(F)(F)F)c1)c1nnn(C)n1)N1CCC(C(=O)O)CC1,3.16 µM (active),–
CC(=O)[C@H]1CC[C@H]2[C@@H]3CC=C4C[C@@H](OS(=O)(=O)O)CC[C@]4(C)[C@H]3CC[C@]12C,17.8 µM (active),–
N#Cc1cccc(C(=O)Nc2cc(-c3ccccc3)nn2-c2ccccc2)c1,–,14.2% (inactive)
CN(C)c1ccnc2sc3c(=O)n(N4CCCCCC4)cnc3c12,–,-10.9% (inactive)
C=C(CCC1C(C)(O)CCC2C(C)(C)C(O)CCC12C)C(O)CO (stereo unspecified),39.8 µM (active),–
CC(=O)O[C@H]1CC(C)(C)CC2[C@]13CO[C@@]21CCC2[C@@]4(C)CC[C@H](O[C@@H]5OC[C@H](O[C@@H]6O[C@H](CO)[C@@H](O)[C@H](O)[C@H]6O[C@@H]6OC[C@@H](O)[C@H](O)[C@H]6O)[C@H](O)[C@H]5O[C@@H]5O[C@H](CO)[C@@H](O)[C@H](O)[C@H]5O)[C@@](C)(CO)C4CC[C@@]2(C)[C@]1(C)C[C@H]3O (stereo partly specified),–,7.77% [at 32.5 µM] (inactive)
CN(C)Cc1ccc(-c2cnn3c(-c4cccc(NC(=O)c5cccc(C(F)(F)F)c5)c4)ccnc23)cc1,–,204% (inactive)
CC(C)(Cc1nc(-c2ccc(O)cn2)no1)C(=O)NC1=C(C(=O)O)CCCC1,–,18.9% (inactive)
CCC(C)C(=O)OC12C(OC(C)=O)C(C)C3(O)C(C=C(CO)CC4(O)C(=O)C(C)=CC43)C1C2(C)C (stereo unspecified),–,20.4% [at 57.1 µM] (inactive)
